Data reported in PubChem BioAssay AID463173 (ICCB-Longwood Screening Facility, Harvard Medical School, 2010).
The whole screen tested about 52,000 compounds, of which about 4,300 (8.3%) were called active. Cut-off read from the data, not from the text of the source: active = survival mostly below about 52% (no sharp cut-off); inactive = mostly above about 56%. Many of the other results were omitted from the sample, so actives are more common in it than they were.

These molecules were tested on DeltatarO mutant (assay: S. aureus survival, RN4220 and DeltatarO strains – OD600, teichoic acid synthesis inhibitors, primary screen (AID 463173)). Details: S. aureus RN4220 wild type/DeltatarO growth, OD600, 18 h, hits give low values, screened at 18.75 µg/mL (by protocol).
In the case of `COc1cc2nc(NCCc3ccc(Cl)cc3)n3nc(-c4ccccc4)nc3c2cc1OC`, the survival is reported as 51% (inactive).
In the case of `Cc1ccc2oc(-c3ccc(C)c(NC(=O)/C=C/c4ccco4)c3)nc2c1`, the survival is reported as 58% (inactive).
With `CCCSc1ncc(Cl)c(C(=O)Nc2nc3ccc(OCC)cc3s2)n1` the survival was 63% (inactive).
In the case of `CC(C)NC(=O)Nc1ccc2c(c1)N(C)C(=O)c1ccccc1S2`, the survival is reported as 117% (inactive).
For `Cc1nn(-c2ccccc2)c(=O)c2ccccc12`, the survival was 92% (inactive).
For `COc1cccc(-c2nc(-c3ccc(-c4ccccc4)nc3OC)no2)c1`, the survival was 10% (active).
`Cc1ccccc1C(=O)Nc1ccc2oc(-c3ccc(Cl)c(Cl)c3)nc2c1` was tested, and the survival was 64% (inactive).
`Cc1ccc(CNC(=O)C2CCCCN2S(=O)(=O)c2ccc(F)cc2)cc1` (stereo unspecified) was tested, and the survival was 84% (inactive).
With `CCOC(=O)CSc1nc2ccccc2c(=O)n1-c1ccc(C(=O)NCCOC)cc1` the survival was 96% (inactive).
`CCCS(=O)(=O)N1CCN(Cc2ccc(OC)c(OCC)c2)CC1` was tested, and the survival was 97% (inactive).
In the case of `O=C(Nc1cccc(C(F)(F)F)c1)c1cc(-c2ccc3c(c2)OCCO3)on1`, the survival is reported as 116% (inactive).
`COc1ccc(N2CCN(C(=O)c3cc4c(s3)-c3ccccc3OC4)CC2)cc1` was tested, and the survival was 114% (inactive).
In the case of `CCCCS(=O)(=O)CC(O)CSc1nc(-c2ccc(C)cc2)cc(-c2ccccc2)c1C#N` (stereo unspecified), the survival is reported as 68% (inactive).
`COc1ccc(C(=O)Nc2ccc3nc(N4CCC(C)CC4)cc(C)c3c2)cc1` was tested, and the survival was 56% (inactive).
In the case of `CCc1ccc(CNC(=O)c2cc(-c3ccc(Br)s3)nc3ccccc23)cc1`, the survival is reported as 60% (active).
In the case of `Cc1ccccc1OCC(=O)Nc1ccc(-c2nc3cc(Cl)cc(Cl)c3o2)cc1`, the survival is reported as 62% (inactive).
With `COc1ccc(-c2nc3ccccc3o2)cc1NC(=O)C(C)Oc1ccc(Cl)cc1Cl` (stereo unspecified) the survival was 38% (active).
With `COc1ccc(CNC(=O)CCc2c(C)nn(-c3ccc(N4CCOCC4)nn3)c2C)c(OC)c1` the survival was 85% (inactive).
For `Cc1ccc(Cn2c(=O)n(CCCCC(=O)NCc3ccccc3Cl)c(=O)c3ccccc32)cc1`, the survival was 102% (inactive).
`COc1c(C)cccc1C(=O)Nc1cccc2ccc(C)nc12` was tested, and the survival was -1% (active).
With `COc1ccc(Nc2nc3ccccc3c3nnc(C)n23)cc1Cl` the survival was 48% (inactive).
With `Cc1nc2nc(NCc3ccc(Br)cc3)[nH]n2c(=O)c1Cc1ccccc1` the survival was 39% (active).
With `CC(=O)N1CCc2cc(CNS(=O)(=O)c3ccc(Br)s3)ccc21` the survival was 73% (inactive).
With `CCN(Cc1ccccc1)C(=O)Cn1c(=O)cc(C)c2c(C)nn(-c3cccc(F)c3)c21` the survival was 72% (inactive).
`Clc1cccc(N2CCN(c3nc4ccccc4n4cnnc34)CC2)c1` was tested, and the survival was 62% (inactive).
With `O=C(CSc1ncc(-c2ccccc2)[nH]1)Nc1cccc(O)c1` the survival was 89% (inactive).
For `CCS(=O)(=O)c1nc(S(=O)(=O)c2ccc(C)cc2)c(NC)s1`, the survival was 102% (inactive).
`Cc1cc(C)cc(-n2c(SCC(=O)N3CCC(C)CC3)nc3c([nH]c4ccccc43)c2=O)c1` was tested, and the survival was 17% (active).
For `Cc1cccc(N2CCN(CC(=O)NCc3cccs3)CC2)c1C`, the survival was 101% (inactive).
`COc1ccc(-c2nc3scc(CCNS(=O)(=O)c4ccc(C)cc4)n3n2)cc1` was tested, and the survival was 70% (inactive).
`CCOc1ccc(S(=O)(=O)N2CCN(c3ccc(Cl)c(Cl)c3)CC2)c2ccccc12` was tested, and the survival was 168% (inactive).
For `COc1cc(NC(=O)CCc2c(C)nc3nc(-c4cc(OC)cc(OC)c4)nn3c2C)cc(OC)c1`, the survival was 83% (inactive).
For `Cc1cc(S(=O)(=O)Nc2ccc3oc4c(c3c2)CCCC4)ccc1Cl`, the survival was 41% (active).
With `CCC1CN(C(=O)NCc2ccc(C)cc2)c2cc(C)ccc2O1` (stereo unspecified) the survival was 54% (inactive).
`COC(=O)c1ccc(-c2nc3ccc(C)cc3o2)cc1` was tested, and the survival was 102% (inactive).
For `COc1ccc(NC(=O)c2oc3ccccc3c2NC(=O)Cc2coc3cc(C)ccc23)cc1`, the survival was 70% (inactive).
In the case of `Cc1ccccc1C(=O)Nc1sc2c(c1C(=O)N1CCCCC1)CCC(C)C2` (stereo unspecified), the survival is reported as 49% (inactive).
For `COc1ccc2c(c1)c1c(c(=O)n(-c3cccc(C)c3)c(=O)n1Cc1cccc(Cl)c1)n2C`, the survival was 84% (inactive).
For `COc1ccc(CCNC(=O)CSc2cn(CCNC(=O)c3ccccc3F)c3ccccc23)cc1OC`, the survival was 137% (inactive).
In the case of `Cc1ccc(NC(=O)C2CCN(c3nc4ccccc4nc3C(F)(F)F)CC2)cc1F`, the survival is reported as 46% (active).
`COc1ccc(-c2coc3c2c(C)cc2oc(=O)cc(C)c23)cc1` was tested, and the survival was 82% (inactive).
With `CCOc1ccc(NC(=O)c2cc(=O)c3cc(CC)ccc3o2)cc1` the survival was 57% (inactive).
In the case of `Cc1cc(NCCN(C)C)n2nc(C)c(-c3ccccc3)c2n1`, the survival is reported as 93% (inactive).
With `Cc1nnc(N2CCC(C(=O)N3CCCCC3)CC2)c2nn(-c3ccc(Cl)cc3)c(C)c12` the survival was 95% (inactive).
`Cn1cnc(S(=O)(=O)N2CCC(C(=O)N3CCN(c4ccc(Cl)cc4)CC3)CC2)c1` was tested, and the survival was 37% (active).
`Cc1ccc(CNc2nc3c(c(=O)n(C)c(=O)n3C)n2Cc2ccc(Cl)cc2)cc1` was tested, and the survival was 54% (inactive).
With `CN(C)CCNC(=O)c1ccc(-n2c(-c3ccccc3)cc3c2CCCCC3)cc1` the survival was 53% (inactive).
With `O=C(Nc1cccc(-c2nc3cc(Cl)ccc3o2)c1)c1cc([N+](=O)[O-])ccc1N1CCOCC1` the survival was 40% (active).
`CC(C)(C)c1ccc(OCCn2cc(C(=O)c3ccco3)c3ccccc32)cc1` was tested, and the survival was 35% (active).
`O=C(Nc1ccccn1)NC12CC3CC(CC(C3)C1)C2` was tested, and the survival was 106% (inactive).
`Cc1ccc2c(c1)N(C(=O)c1ccc(F)cc1)C(C)(C)CC2(C)c1ccccc1` (stereo unspecified) was tested, and the survival was 24% (active).
In the case of `CCn1c(=NC(=O)c2ccc3c(c2)OCCO3)sc2c(C)ccc(OC)c21`, the survival is reported as 120% (inactive).
With `CCOc1ccc(Oc2nc(NCC(C)C)nc(N3CCOCC3)n2)nn1` the survival was 79% (inactive).
For `Cc1ccc(N2C(=O)c3n[nH]c(C)c3C2c2ccccc2Cl)cc1` (stereo unspecified), the survival was 120% (inactive).
For `COc1cc(NC(=O)CN2CCCN(S(=O)(=O)c3ccc(F)cc3)CC2)cc(OC)c1`, the survival was 74% (inactive).
In the case of `COc1cc(C2N=C(N)Nc3nc4ccccc4n32)ccc1OCCC(C)C` (stereo unspecified), the survival is reported as 68% (inactive).
For `COc1cc(Cn2c(=O)sc3ccccc32)ccc1OC(C)C`, the survival was 40% (active).
With `CCC(C)(C)C(=O)Nc1ccc(Cl)cc1` the survival was 93% (inactive).
`CCOc1ccc(CCNC(=O)c2sc3nc4n(c(=O)c3c2C)CCCC4)cc1` was tested, and the survival was 75% (inactive).
For `COc1cc(NC(=O)c2oc3c(c2C)-c2nn(Cc4cccc(Cl)c4)cc2CC3)cc(OC)c1`, the survival was 78% (inactive).
`O=C(NCCCc1nc2ccccc2n1Cc1ccc(Cl)cc1)C1CCCCC1` was tested, and the survival was 64% (inactive).
For `Cc1cc(C)cc(NC(=O)Cn2c(=O)n(CC(=O)NCCc3ccccc3)c(=O)c3ccccc32)c1`, the survival was 62% (inactive).
`CCCCOc1ccc(C(=O)Nc2onc3c2CCCC3)cc1` was tested, and the survival was 49% (active).
In the case of `COc1ccc(OC)c(CNc2ncnc3onc(-c4ccc(Cl)cc4)c23)c1`, the survival is reported as 53% (inactive).
`CCc1ccccc1NC(=O)Cc1c(C(=O)O)[nH]c2ccc(Cl)cc12` was tested, and the survival was 80% (inactive).
For `CCc1cccc(C)c1Nc1c(-c2cccs2)nc2ncccn12`, the survival was 73% (inactive).
`CC1CCN(S(=O)(=O)c2ccc3c(c2)CCN3C(=O)Nc2ccccc2Br)CC1` was tested, and the survival was 76% (inactive).
`Cc1ccc(-c2nn(CCC(=O)Nc3ccc(Cl)c(Cl)c3)c(=O)c3ccccc23)cc1` was tested, and the survival was 53% (inactive).
For `COc1cccc(C(=O)Nc2ccccc2-c2nc(-c3ccc(C)cc3)no2)c1`, the survival was 48% (active).
With `O=C(NCC(c1ccco1)S(=O)(=O)c1cccs1)c1ccc(Cl)cc1` (stereo unspecified) the survival was 102% (inactive).
With `CC(CNC(=O)CN1C(=O)c2cccnc2Oc2ccc(Cl)cc21)c1ccccc1` (stereo unspecified) the survival was 90% (inactive).
With `O=C1CCc2cc(S(=O)(=O)NC(C(=O)Nc3ccc(F)cc3)c3ccccc3)ccc2N1` (stereo unspecified) the survival was 100% (inactive).
For `O=C(CCS(=O)(=O)c1ccc(Br)s1)Nc1cc(C(F)(F)F)cc(C(F)(F)F)c1`, the survival was 42% (active).
`CCN(CC)C(=O)CSc1nc2cc3c(cc2c(=O)n1CCCC(=O)NCc1ccc(OC)cc1)OCO3` was tested, and the survival was 71% (inactive).
In the case of `O=C(NCC(c1cccnc1)N1CCN(c2ccccc2F)CC1)c1ccc(F)cc1` (stereo unspecified), the survival is reported as 92% (inactive).
For `Cc1nn(-c2ccc(N3CCCC3)nn2)c(C)c1CCC(=O)NCc1ccccc1F`, the survival was 82% (inactive).
In the case of `Cc1ccc(C)c(NC(=O)Cn2cnc3nc4c(cc3c2=O)CCCC4)c1`, the survival is reported as 89% (inactive).
In the case of `Cc1noc(/C=C/c2ccco2)c1S(=O)(=O)N1CCC(C(=O)Nc2ccc(F)c(Cl)c2)CC1`, the survival is reported as 100% (inactive).
`Cc1ccc(NC(=O)CN2C(=O)COc3ccc(S(=O)(=O)N4CCOCC4)cc32)cc1N(C)C` was tested, and the survival was 99% (inactive).
In the case of `COc1ccc(OCC(=O)Nc2ccc(-c3nc4cc(Cl)ccc4o3)cc2)cc1`, the survival is reported as 134% (inactive).
In the case of `CCC1CCCCN1C(=O)CSc1nc2c([nH]c3ccccc32)c(=O)n1-c1cccc(OC)c1` (stereo unspecified), the survival is reported as 66% (inactive).
In the case of `CCN(CC)c1ccc(C=C2C(=O)OC3(CCCC3)OC2=O)cc1`, the survival is reported as 83% (inactive).
`O=C(Nc1ccc(Cl)c(C(F)(F)F)c1)c1ccc2c(c1)CCN2S(=O)(=O)c1ccccc1` was tested, and the survival was 43% (active).
For `Cn1c(C(=O)NCc2ccccc2F)cc2oc3ccccc3c21`, the survival was 55% (inactive).
`Cc1ccc(CSc2nc3ccncc3n2Cc2nc(-c3ccc(Cl)cc3)oc2C)cc1` was tested, and the survival was 63% (inactive).
In the case of `CC1CCc2onc(C(=O)Nc3ccc(Cl)cc3)c2C1` (stereo unspecified), the survival is reported as 75% (inactive).
`Cc1ccc(NC(=O)CCNS(=O)(=O)c2cccc3nonc23)cc1Cl` was tested, and the survival was 39% (active).
In the case of `O=C(Nc1nnc(S(=O)(=O)N2CCCCCC2)s1)c1cccc(Br)c1`, the survival is reported as 9% (active).
In the case of `CCOc1ccc(OCc2ccc(C(=O)Nc3cc(OC)c(OC)c(OC)c3)o2)cc1`, the survival is reported as 54% (active).
With `CC(C)c1ccc(NC(=O)c2ccc(F)c(S(=O)(=O)N3CCCC3)c2)cc1` the survival was 74% (inactive).
For `O=C(CSc1nc2c(c(=O)[nH]1)CCCC2)Nc1ccccc1C(F)(F)F`, the survival was 58% (inactive).
